Measurements from the supplement of paper PMC6555819.

Assays:
Experiment in all cases: PBM binding z-score (relative to random genomic background probes); higher = stronger binding; sequences stand for … in GC…GCGATTGACAGCGTAGAATGAAGG
[1] = test system: RARb homodimer (NR concentration 270 nM)
Summary of the method: (§1)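 Antibodies against each partner of ligand-free nuclear receptor dimers (one per run) detected binding on custom Agilent 4×180K protein-binding microarrays after 1 h incubation. The double-stranded probes had 34-nt variable regions carrying direct-repeat seeds, single-nucleotide variants, half-site ablations and random human genomic background sequences. Binding z-scores, from regression-normalized fluorescence, use the random background probes as reference.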

[2] = test system: RARg:RXRa (NR concentration 270 nM, RXRa partner concentration 90 nM)
Summary of the method: as §1

[3] = test system: RARg homodimer (NR concentration 270 nM)
Summary of the method: as §1

[4] = test system: RXRa DBDmut IVT, anti-RXR (DBD mutation: RXRa K156A/R161A, NR concentration 90 nM)
Summary of the method: as §1

[5] = test system: RXRa homodimer (NR concentration 180 nM)
Summary of the method: as §1

[6] = test system: THRa:RXRa (NR concentration 90 nM, RXRa partner concentration 90 nM)
Summary of the method: as §1

[7] = test system: THRa homodimer (NR concentration 90 nM)
Summary of the method: as §1

[8] = test system: VDR homodimer (NR concentration 270 nM)
Summary of the method: as §1

Sequence	PBM binding z-score [1]	PBM binding z-score [2]	PBM binding z-score [3]	PBM binding z-score [4]	PBM binding z-score [5]	PBM binding z-score [6]	PBM binding z-score [7]	PBM binding z-score [8]
GCAGACAGGTTAAACGCAGGTAACTCAGGGTGGC	0.331	1.81	0.406	-0.0571	1.54	2.06	-0.519	-0.623
CCTAGCAGGCCAATCTGGGTTACTCAAGGCTTGA	0.0666	-0.247	-0.0907	-0.131	-0.48	1.61	-0.596	-0.739
CAAACTAGGTCTAGGTCAAAGTCGGTTTGTGCCA	2.76	2.15	2.3	0.796	1.83	2.9	1.64	1.1
AGAACGAGGGCACGCTGAGTTGGTAGCAGAGTAG	1.01	1.69	2.37	1.55	1.19	1.56	-0.105	0.953
AGAATGAGGTTATATGTAGATCAGGGAAGAAAGT	1.34	1.69	1.09	1.74	2.1	2.44	1.22	1.24
GATACAGGGTCAGCTAGAGGCCAGTGTATGGAAA	3.64	6.8	5.06	1.51	4.25	2.98	0.265	0.727
ACTAGTTGGTCCGCTGAGGTCACACACAATTCGG	3.85	3.69	2.81	1.37	3.71	4.4	5.42	4.08
TAGCCTAGGTCATTCAGGGGCCAGTTTAGAAAGC	3.42	5.71	4.11	1.65	2.56	3.67	0.971	1.28
TCGAGTAGATTACCAATGGGGCATTCAGCTTTCT	-0.458	-0.531	-0.494	0.278	-0.304	-0.599	-0.825	-0.571
GCTAGCAGGCCATTTGGGACACTCAATGACGGGC	-0.366	-0.267	0.308	-0.237	-0.122	0.63	-0.00643	-0.65
TCTAGTAGATCAACAGGAGGTTAAGAAAGATCGA	0.413	0.662	0.244	0.766	0.901	0.727	-0.505	0.097
AGAACGACGGCACGCTGAGTTGATAGCAGAGTAG	-0.983	-0.171	-0.213	-0.569	-0.1	-0.601	-1.14	-0.198
TAGCCTAGGTCATTCAGGGGACAGTATAGAAAGC	3.89	6.43	4.2	2.35	2.9	3.75	1.54	1.66
TGTCAAAGTTCGAAGGTAACGTAAGTATCCACAC	1.02	2.38	1.83	1.74	2.23	1.44	0.0268	0.722
GCTTACGAGTCAAAGGTTATAGCATGAATAGAAT	1.24	2.58	1.09	0.218	5	1.76	-0.786	-0.176
ATCTCTAGGTAACAAGTTTAGTGAAAGAGAGGAC	0.455	0.384	0.772	0.0199	0.165	0.929	0.836	0.684
GATACAAGGTCAAGGCCAGAGTACGCGTATTGAT	4.63	5.82	6.11	2.63	5.5	3.88	2.35	2.41
ACTCAAAGTTCAGGACGAGGTAACGTAAAGCACG	3.56	4.83	5.29	3.38	3.39	4.03	1.98	2.46
CCTTACGGGTCACTGTCAGGTTATAGCATTTGGA	3.14	5.51	4.38	1.75	4.49	3.83	0.905	1.41
TGAATGAGGTTAAAGATCAGGGCACGTGGCGTCG	1.91	2.84	1.59	0.869	3.95	3.35	1.32	1.03
GCATATAGGTAATACAAGGTGAGAGTCCGATTGT	0.849	0.265	0.368	0.552	0.4	3.98	0.807	0.0557
CCGACTCGGGCAAAGGTTACCATACTCAGTACGA	2.04	3.36	1.68	0.702	3.21	1.6	-0.126	-0.375
TGAATCAGGTTATAAGATCAGGGAACGTTGCAAA	-0.228	0.24	0.42	-0.671	0.358	0.505	-0.129	0.0493
CTACCAAGGTGAACAAGGTCGATGATTACTATTC	2.03	1.58	1.71	0.696	1.61	2.89	1.41	0.758
TCGAGTTGGTTAGTCGGGGCATTCAGCCAACATA	0.0639	-0.34	-0.804	1.41	-0.355	0.331	-0.0261	0.871
CCTAGTTGGTCAAGAGGTCACACACCGGATATGA	5.08	6.18	5.31	1.37	6.37	4.15	2.75	3.07
ATTCCAAGGTGATCGTGAGGTCGTTGATACTAAC	1.59	2.23	0.975	0.914	1.4	3.55	2.95	3.2
GATACAGGGTCAAGGCCAGACTACGCGTATTGAT	3.74	5.51	5.17	2.76	5.73	3.8	1.55	2.1
